Experimental data published in PubChem BioAssay (NCI).
“And” between values parts separate entries of the source, which are not always exact repeats. Identical values can stand only once. About 83,000 compounds went through this panel and 20% of them were active in at least one assay; those are over-represented in the sample as a whole.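 Cell lines were cultured in 96-well plates, exposed to a single compound concentration, and assessed for percent growth 48 hours later.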 The source made the active and inactive calls. Rule for the calls: active = growth percent below 10; inactive = the rest.

Legend:
Experiment in all cases: NCI-60 one-dose screen, 48 h (100 = growth as untreated, 0 = no growth, -100 = all killed)
Details in all cases: 10 µM unless noted
NCI-H23 lung = system: NCI-H23 lung
NCI-H226 lung = system: NCI-H226 lung
NCI-H322M lung = system: NCI-H322M lung
HOP-62 NSCLC = system: HOP-62 NSCLC
NCI-H460 lung = system: NCI-H460 lung
HOP-92 NSCLC = system: HOP-92 NSCLC
NCI-H522 lung = system: NCI-H522 lung
A549/ATCC NSCLC = system: A549/ATCC NSCLC
786-0 renal = system: 786-0 renal
COLO 205 colon = system: COLO 205 colon
DU-145 prostate = system: DU-145 prostate
K-562 leukemia = system: K-562 leukemia
MALME-3M melanoma = system: MALME-3M melanoma
MDA-MB-231 breast = system: MDA-MB-231 breast
RXF 393 renal = system: RXF 393 renal
SF-268 CNS = system: SF-268 CNS
SF-295 CNS = system: SF-295 CNS
SF-539 CNS = system: SF-539 CNS
UACC-257 melanoma = system: UACC-257 melanoma
M14 melanoma = system: M14 melanoma

Measured: growth

Cc1cc(N2CCN(CC(=O)Nc3ccc4c(ccn4Cc4ccccc4)c3)CC2)nc(N2CCCCCC2)n1
active: HOP-92 NSCLC 0.991% | M14 melanoma -7.84%
inactive: NCI-H23 lung 53.2% | NCI-H226 lung 57.4% | NCI-H322M lung 77.9% | HOP-62 NSCLC 59.8% | NCI-H460 lung 40% | NCI-H522 lung 62.4% | A549/ATCC NSCLC 46.3% | 786-0 renal 79.4% | COLO 205 colon 30.6% | DU-145 prostate 71.5% | K-562 leukemia 14.8% | MALME-3M melanoma 18.2% | MDA-MB-231 breast 28.2% | RXF 393 renal 28.7% | SF-268 CNS 72.9% | SF-295 CNS 44.4% | SF-539 CNS 69.4% | UACC-257 melanoma 42.8%

CC12CCC(C(=O)CC1=O)C2(C)C (stereo not given)
inactive: NCI-H23 lung 108% and 97.9% | NCI-H226 lung 95.8% | NCI-H322M lung 112% and 97.3% | HOP-62 NSCLC 110% | NCI-H460 lung 104% and 114% | HOP-92 NSCLC 102% and 94.9% | NCI-H522 lung 103% and 153% | A549/ATCC NSCLC 101% and 103% | 786-0 renal 104% and 96.6% | COLO 205 colon 114% and 110% | DU-145 prostate 110% and 108% | K-562 leukemia 102% and 84.9% | MALME-3M melanoma 105% and 87.4% | MDA-MB-231 breast 111% and 105% | RXF 393 renal 106% | SF-268 CNS 99.2% and 100% | SF-295 CNS 100% | SF-539 CNS 107% and 112% | UACC-257 melanoma 103% and 91.7% | M14 melanoma 102% and 101%

CN1CCN(C(=O)OCc2nc3c(N4CCOCC4)nc(Cl)nc3n2C)CC1
inactive: NCI-H322M lung 53.7% | HOP-62 NSCLC 47.3% | A549/ATCC NSCLC 25.1% | SF-295 CNS 73.4%
active: NCI-H23 lung -1.07% | NCI-H226 lung -60.8% | NCI-H460 lung 6.7% | HOP-92 NSCLC -32% | NCI-H522 lung -38.8% | 786-0 renal -95.5% | COLO 205 colon -30.8% | DU-145 prostate 1.69% | K-562 leukemia -11% | MALME-3M melanoma -65.3% | MDA-MB-231 breast -77.5% | RXF 393 renal -94.9% | SF-268 CNS 1.11% | SF-539 CNS -99% | UACC-257 melanoma -64.7% | M14 melanoma -77.4%

CCOC(=O)n1cc(-c2nonc2-c2cn(C)c3ccc(OC)cc23)c2cc(F)ccc21
inactive: NCI-H23 lung 76.1% | NCI-H226 lung 78.3% | NCI-H322M lung 67.4% | HOP-62 NSCLC 72.6% | NCI-H460 lung 80.6% | HOP-92 NSCLC 71.4% | NCI-H522 lung 74.4% | A549/ATCC NSCLC 56.5% | 786-0 renal 93.9% | COLO 205 colon 90.9% | DU-145 prostate 92.7% | K-562 leukemia 67.7% | MALME-3M melanoma 81.9% | MDA-MB-231 breast 71.4% | RXF 393 renal 89.6% | SF-268 CNS 83.1% | SF-295 CNS 60.8% | SF-539 CNS 86.1% | UACC-257 melanoma 74.5% | M14 melanoma 83.9%

Fc1ccccc1-c1cnn2cc(-c3ccccc3)cnc12
inactive: NCI-H23 lung 95.5% | NCI-H226 lung 94.3% | NCI-H322M lung 95.5% | HOP-62 NSCLC 103% | NCI-H460 lung 98.2% | HOP-92 NSCLC 100% | NCI-H522 lung 97.7% | A549/ATCC NSCLC 94.2% | 786-0 renal 97.2% | COLO 205 colon 118% | DU-145 prostate 110% | K-562 leukemia 83.5% | MALME-3M melanoma 109% | MDA-MB-231 breast 108% | RXF 393 renal 94.9% | SF-268 CNS 88.9% | SF-295 CNS 98.2% | SF-539 CNS 103% | UACC-257 melanoma 110% | M14 melanoma 105%
